# Shown are actives, neighbours in structure and some others; about 2.3% of the full set was active somewhere.
# HSP90 refold inh: HSP90 inhibitors, primary screen, cell lysate, luminescence; Heat shock protein HSP 90 (rabbit reticulocyte lysate; luciferase refolding); Rabbit reticulocyte lysate, luciferase refolding luminescence, 3 h; inhibition, % at 5.6 µM; 290,000 tested, 0.91% active; AID 1789, 2009;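 active = inhibition above the screen-wide mean plus 3 SD, computed separately per campaign, cut at about 16% in these data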;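 also: 0% = DMSO wells and 100% = 60 µM geldanamycin wells; inhibitors lower the luminescence because luciferase stays unfolded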
# SENP8 block-1: human SENP8 protease inhibitors, primary screen, biochemical, fluorescence, Nedd8 protein substrate, uHTS; recombinant SENP8; 360,000 tested, 0.64% active; inhibition, % at 20 µM; Sentrin-specific protease 8 (Homo sapiens), Q96LD8; AID 602440, 2012; in the data active = inhibition mostly above about 40%, no sharp cut-off; inactive = mostly below about 27%
# SENP7 inh: SENP7 protease inhibitors, primary screen, biochemical, luminescence, uHTS. recombinant SENP7, Z-RLRGG-aminoluciferin luminescence, 40 min. 330,000 tested, 1.5% active. Sentrin-specific protease 7 (Homo sapiens), Q9BQF6. inhibition, % at 5 µM;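 active = inhibition above about 50% at the single test dose, limit read from the data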;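 also: plate controls were DMSO with enzyme for no effect and no enzyme buffer wells for full effect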
# SENP8 block-2: SENP8 protease inhibitors, primary screen, biochemical, luminescence; Sentrin-specific protease 8 (Homo sapiens), Q96LD8; purified SENP8, Z-RLRGG-aminoluciferin cleavage; inhibition, % at 10 µM; 330,000 tested, 1.2% active; in the data active = inhibition above about 50%
# LGR2 inh: inhibitors of bursicon-induced LGR2 CRE-luciferase signal, primary screen, cell-based, HEK293, CRE-luciferase reporter, bursicon stimulation; Drosophila bursicon receptor LGR2 (rickets); bursicon-stimulated, 4 h; inhibition, % at 9.99 µM; 380,000 tested, 0.35% active;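 active = drop in luminescence signal, shown as inhibition above about 50% in the replicate tests, limit read from the data, passing the limit was not always enough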;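 also: agonist challenge used bursicon conditioned medium at about half maximal strength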
# SENP6 block: SENP6 protease inhibitors, primary screen, biochemical, luminescence, uHTS. Sentrin-specific protease 6 (Homo sapiens), Q9GZR1. Recombinant SENP6 catalytic domain, aminoluciferin luminescence. inhibition, % at 10 µM. 330,000 tested, 1.8% active. AID 2599, 2010;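 active = inhibition above about 50% at the single tested dose, limit read from the data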;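 also: plate controls were DMSO wells with enzyme for no effect and DMSO wells lacking enzyme for full effect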
# Target sequence (Q9GZR1 628-1112 limits assumed): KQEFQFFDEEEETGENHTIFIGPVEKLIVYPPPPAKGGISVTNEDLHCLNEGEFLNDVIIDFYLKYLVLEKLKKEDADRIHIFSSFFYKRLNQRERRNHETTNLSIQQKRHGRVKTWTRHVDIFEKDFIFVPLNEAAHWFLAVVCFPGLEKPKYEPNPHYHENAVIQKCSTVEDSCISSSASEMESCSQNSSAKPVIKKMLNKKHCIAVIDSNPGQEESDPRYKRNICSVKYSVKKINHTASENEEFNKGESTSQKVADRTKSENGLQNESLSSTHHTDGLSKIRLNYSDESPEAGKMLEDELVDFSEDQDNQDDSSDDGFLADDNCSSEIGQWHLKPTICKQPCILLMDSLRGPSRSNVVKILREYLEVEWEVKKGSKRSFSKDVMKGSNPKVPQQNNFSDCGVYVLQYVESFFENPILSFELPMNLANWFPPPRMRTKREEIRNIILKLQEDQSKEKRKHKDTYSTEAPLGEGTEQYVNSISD
# SENP8 confirm: SENP8 protease inhibitors, retest, confirmation, biochemical, luminescence, single concentration | shares compounds with SENP7 inh | Recombinant SENP8, Z-RLRGG-aminoluciferin luminescence, 60 min | inhibition, % at 12.5 µM | 6,200 tested, 40% active;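 active = mean inhibition across replicates above about 50%, limit read from the data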
# SENP6 conf: SENP6 protease inhibitors, confirmation, biochemical, luminescence, single concentration; shares compounds with SENP7 inh; recombinant SENP6, Z-RLRGG-aminoluciferin luminescence; inhibition, % at 12.5 µM; 6,200 tested, 58% active; AID 488915, 2010
# SENP7 conf: SENP7 protease inhibitors, retest, confirmation, biochemical, luminescence, single concentration; shares compounds with SENP7 inh; inhibition, % at 12.5 µM; 6,200 tested, 69% active; recombinant SENP7, Z-RLRGG-aminoluciferin luminescence, 40 min
# Casp3 select: caspase-3 protease inhibitors, confirmation, selectivity assay for SENP inhibitor project, biochemical, single concentration; inhibition, % at 12.5 µM; 6,200 tested, 60% active; AID 488918, 2010; purified caspase-3, Z-DEVD-aminoluciferin luminescence, 60 min; shares compounds with SENP7 inh;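 active = mean inhibition above about 50%, limit read from the data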;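 also: plate controls were enzyme with DMSO for no effect and wells without caspase-3 for full effect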
# Luc interf: interferes with luciferase luminescence in SENP counter-screen | shares compounds with SENP7 inh | Pre-incubated SENP8/Z-RLRGG-aminoluciferin, luciferase luminescence interference | inhibition, % at 12.5 µM | 6,200 tested, 39% active | AID 488919;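 active = mean inhibition above about 50% when retested at one dose, limit read from the data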;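 also: plate controls were DMSO wells with completed reaction for no effect and substrate without enzyme for full effect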
# An asterisk follows results filed as active; x = no result shown.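 The calls were made as follows, unless noted: active = mean inhibition above about 50% in the one-dose retest (limit read from the data); inactive = the rest.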
SMILES,HSP90 refold inh,SENP8 block-1,SENP7 inh,SENP8 block-2,LGR2 inh,SENP6 block,SENP8 confirm,SENP6 conf,SENP7 conf,Casp3 select,Luc interf
C[C@@H]1CCCCO[C@@H](CN(C)C(=O)CCCN(C)C)[C@@H](C)CN([C@@H](C)CO)C(=O)c2cc(NC(=O)c3ccccc3)ccc2O1,x,x,x,x,-26,x,x,x,x,x,x
O=[N+]([O-])c1ccc2nc(-c3ccncc3)[nH]c2c1,-2,20,51*,64*,-59,78*,39,60*,88*,86*,74*
COc1ccc(C)cc1S(=O)(=O)N1CCCC(C(=O)NCc2ccccn2)C1 (stereo not drawn),-2,-81,5,5,-7,19,x,x,x,x,x
Cc1cc(C(=O)Nc2cccc3c2O[C@H](CN(C)C(=O)Nc2ccccc2)[C@H](C)CN([C@@H](C)CO)C3=O)n(C)n1,x,x,x,x,-39,x,x,x,x,x,x
COc1ccc(/C=C2\Oc3ccccc3C2=O)cc1,x,-473,97*,92*,56*,93*,5,94*,101*,94*,88*
C[C@@H]1CN([C@H](C)CO)C(=O)c2cc(NS(=O)(=O)c3cccs3)ccc2O[C@H]1CN(C)S(=O)(=O)c1cn(C)cn1,x,x,x,x,10,x,x,x,x,x,x
Cc1nc(Nc2ccc(F)cc2)nc(Nc2ccc(F)cc2)c1[N+](=O)[O-],7,34,2,3,-9,-2,x,x,x,x,x
Cc1noc(C)c1NC(=O)N(C)C[C@H]1OCCCC[C@H](C)Oc2ccc(NC(=O)CCC(F)(F)F)cc2C(=O)N([C@H](C)CO)C[C@@H]1C,x,x,x,x,-4,x,x,x,x,x,x
c1ccc2nc(-c3ccncc3)ccc2c1,1,16,36,8,x,53*,30,30,60*,67*,39
CCN=c1scc(-c2ccc(F)cc2)n1/N=C/c1ccccn1,-5,-11,4,0,-39,7,x,x,x,x,x
Cn1c(/N=C/c2ccc3c(c2)OCO3)nc2ccccc21,3,5,-11,10,-8,47,x,x,x,x,x
COc1cccc(/C=N/NC(=O)N/N=C/c2cccc(OC)c2O)c1O,-5,-2,1,50*,-54,50,-3,39,65*,61*,27
Cc1ccc(CN2CCN(Cc3ccncc3)CC2CCO)o1 (stereo not drawn),2,19,7,-9,2,76*,-20,-21,-9,-10,-6
O=S(=O)(N[C@@H]1CC[C@H](CCn2cc(-c3ccccn3)nn2)O[C@H]1CO)c1cccc(Cl)c1,x,x,x,x,5,x,x,x,x,x,x
NC(=O)C1CCN(C2=C(Cl)C(=O)c3ccccc3C2=O)CC1,3,-29,42,27,x,50*,-7,75*,11,-3,-5
COc1cc(-c2nc(-c3ccccn3)no2)cc(OC)c1OC,0,-5,-7,-8,x,-6,x,x,x,x,x
CO[C@@H]1CN(C)C(=O)c2cc(NC(=O)Nc3ccccc3F)ccc2OC[C@@H](C)NC[C@@H]1C,x,x,x,x,-14,x,x,x,x,x,x
O=C(Nc1ccc(Cl)cn1)c1ccc(Oc2ccccc2)cc1,-2,3,91*,90*,-30,91*,27,52*,58*,47,5

# Assay outcomes deposited in PubChem BioAssay by several laboratories.
